Assay results reported in PubChem BioAssay (NCATS).
A number with no mark means an inactive call. The rule behind the calls is not given here.

Test system: HIV-1 nucleocapsid protein NCp7 (binding to TG oligonucleotide)
Experiment: HIV Nucleocapsid (AID 346);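 note: potency is for inhibitors that block NC binding and lower polarization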
Details: HIV-1 NC / fluorescein-TGTGTGTG probe, fluorescence polarization
In short: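 Reagents dispensed (10 nM TG4xF, 100 nM HIV-1 NC), plates spun, compounds pin-transferred, then incubated 1 hr at room temperature before FP imaging. Buffer: Hepes pH 7.5, 250mM NaCl, 1uM ZnCl2, 100 uM TCEP, 5 mM 2-mercaptoethanol.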
Potency is the fitted concentration of half-maximal effect.

Row | Compound | Potency
1 | COCCNc1nc(-c2ccoc2)nc2ccccc12 | > 20 µM
2 | Cn1cc(-c2nc3cncnc3n(Cc3ccc(F)cc3)c2=O)c2ccccc21 | > 20 µM
3 | CC(=O)N1CCC2(CC1)CCN(c1ccncc1)CC2 | > 20 µM
4 | COc1cccc(Nc2ncc3nc(-c4ccc(F)cc4)c(=O)n(C)c3n2)c1 | > 4 µM
5 | O=C(Nc1ccccc1)N1CCCC2(CCNCC2)C1 | > 20 µM
6 | COc1ccc(-n2c(=O)c(-c3ccc(F)c(F)c3)nc3cncnc32)cc1 | > 4 µM
7 | O=c1c(-c2ccccc2)nc2cncnc2n1-c1ccccc1 | > 20 µM
8 | O=C(c1cc(C(F)(F)F)cc(C(F)(F)F)c1)N1CCC2(CCCN(c3ccccn3)C2)CC1 | > 20 µM
9 | Cc1cnc(CNc2cc(-c3ccc(N(C)C)cc3)ncn2)cn1 | > 20 µM
10 | CN(C)c1ncnc2ccc(-c3cccnc3)cc12 | > 20 µM
11 | N#CCCn1c(=O)c(-c2ccc(Cl)cc2)nc2cnc(OCc3ccccc3)nc21 | > 20 µM
12 | COc1cccc(-c2nc(NCc3ccccc3)c3ccccc3n2)c1 | > 20 µM
13 | COc1ccc(-n2c(=O)c(-c3cn(C)c4ccccc34)nc3cnc(N4CCOCC4)nc32)cc1 | > 20 µM
14 | O=S(=O)(c1ccccc1)N1CCC[C@@]2(CCN(c3cccc(-c4ccccc4)c3)C2)C1 | > 20 µM
15 | N#Cc1cccc(-c2cncnc2NCc2ccccc2)c1 | > 20 µM
